Only some compounds are listed: those with a hit (about 2.4% of all), similar ones and a draw of the others.
eIF4E-4G inh = blocks eIF4E binding to eIF4G; AID 782; 0.37% of 220,000 active; P63073+Q04637; TR-FRET eIF4E-eIF4GI(517-606) binding, 2 h; inhibition, % at 21.7 µM;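 active means inhibition above about 30%, limit read from the data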;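 further: 0% = full FRET control wells and 100% = background wells lacking eIF4GI fragment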
eIF4H inh = inhibitors of RNA binding by human eIF4H | eIF4H fluorescence polarization binding assay | Q15056 | AID 2012 | 0.94% of 290,000 active | inhibition, % at 35 µM;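 further: calls also rest on retests at 20 µM and on dose response follow-up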
PABP1 MLLE inh = blocks PAM2 peptide binding to the PABP1 MLLE domain | 0.36% of 360,000 active | GST-MLLE / FITC-PAM2 fluorescence polarization | AID 588489 | P11940 | inhibition, % at 20 µM; in the data active means inhibition above about 35%, passing the limit was not always enough;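 further: plate controls were DMSO wells with GST-MLLE for no effect and wells lacking GST-MLLE protein for full effect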
PfM18AAP inh-1 = blocks P. falciparum M18 aspartyl aminopeptidase; recombinant PfM18AAP, H-Glu-NHMec fluorogenic cleavage; AID 1822; inhibition, % at 7.35 µM; 1.2% of 290,000 active;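 active means inhibition above the campaign mean inhibition over all tested compounds plus 3 SD, cut at about 28% in these data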;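 further: 0% = plate median of test compound wells and 100% = 2 mM ZnCl2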
PABP polyA inh = PABP-poly(A) binding inhibition. PABP-poly(A) RNA binding, fluorescence polarization. inhibition, % at 35 µM. 1% of 290,000 active;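 further: calls also rest on retests at 20 µM and on dose response follow-up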
PERK inhibitor = human PERK inhibition, primary cell-based screen; inhibition, % at 5.6 µM; AID 1416; CHO PERK-DD fusion, SEAP luminescence translation reporter; 0.17% of 220,000 active; Q9NZJ5;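 active means inhibition above the mean inhibition of all tested compounds plus 3 SD, set separately per screening campaign, cut at about 2.9% in these data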;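 further: PERK kinase domain activated by AP20187 dimerizer at 100 nM; 0% = DMSO with dimerizer and 100% = rapamycin at 8.4 µM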
PfM18AAP inh-2 = confirmation of Plasmodium falciparum M18 aspartyl aminopeptidase inhibitors. inhibition, % at 7.35 µM. AID 2170. shares compounds with PfM18AAP inh-1. recombinant PfM18AAP, H-Glu-NHMec fluorogenic cleavage. 28% of 2,400 active;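 active means mean inhibition over replicate wells above the hit cutoff set for the earlier primary screen, cut at about 29% in these data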;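 further: 0% = median of test compound wells and 100% = 2 mM ZnCl2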
CTSL1 confirm = Cathepsin L (human) inhibition, confirmation. shares compounds with PfM18AAP inh-1. purified cathepsin L1, Z-Leu-Arg-MCA fluorescence. inhibition, % at 5.96 µM. 2,400 tested, under 10 active;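 active means average inhibition across replicates above the hit cutoff set in the earlier primary screen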;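 further: 0% = median of test compound wells and 100% = Z-Phe-Ala-diazomethylketone 1 µM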
Numbers without * were called inactive; ? = inconclusive; / = no result shown; + = active, no number. Unless noted, how the calls were made is not given here.

SMILES	eIF4E-4G inh	eIF4H inh	PABP1 MLLE inh	PfM18AAP inh-1	PABP polyA inh	PERK inhibitor	PfM18AAP inh-2	CTSL1 confirm
S=P(Nn1cnnc1)(c1ccccc1)c1ccccc1	-1	-6	-96	44*	-2	1	49*	-3
Nc1cc2nc3ccccc3nc2cc1N	36*	91*	97	11	81*	0	/	/
CC(C)[N+](C)(CCC(C(N)=O)(c1ccccc1)c1ccccc1)C(C)C	6	12*	-28	3	66	2	/	/
O=C1CC(=O)N(c2cccc(Br)c2)C(=O)N1	/	77	-37	8	41*	/	/	/
C[C@]12CCC3C(CC[C@H]4C[C@@H](O)[C@H](O)C[C@]34C)C1CC[C@@H]2O (stereo not given in full)	/	/	-15	/	/	/	/	/
O=C1NCN(c2ccccc2)C12CCN(C(c1ccccc1OC(F)(F)F)c1nnnn1-c1ccc3c(c1)OCCO3)CC2 (stereo not given)	/	/	-3	/	/	/	/	/
COC(=O)Cn1cc(C=C2C(=O)NC(=O)NC2=O)c2ccccc21	/	43	19	49*	13	/	30*	-7
O=C1NC(=S)NC(=O)C1=Cc1cccn1-c1ccc(O)cc1	19	87	7	34*	-9	1	57*	-2
C=CCn1c(O)c(C(CC)=Nc2ccc(N(CC)CC)cc2)c(=O)[nH]c1=O	2	0	12	29*	-6	1	/	/
CCCNC(=O)N1[C@H]2CC[C@@H]1C(C(=O)OC)=C(c1ccc3ccccc3c1)C2	/	/	4	/	/	/	/	/
O=c1[nH]c(=S)[nH]c(O)c1/C=C1/C=c2ccccc2=N1	/	69	13	44*	54	/	59*	-3
CCn1cc(C=C2C(=O)NC(=O)NC2=O)c2ccccc21	/	?	61	42*	?	/	38*	0
C[CH2][Hg][S]c1ccccc1C(=O)O	/	/	23	/	/	/	/	/
C=CCN1C(=O)NC(=O)/C(=C\c2ccc(-c3ccccc3[N+](=O)[O-])o2)C1=O	3	2	24	10	-14	0	/	/
COc1ccc(-n2c(/C=C/c3ccc(O)c(OC)c3)nc3ccccc3c2=O)cc1	/	-12	-65	-13	2	/	/	/
O=C1NC(=O)N(c2ccc3c(c2)OCO3)C(=O)/C1=C\c1ccsc1	0	53	8	33*	16	1	-59	1
COc1cc2c(cc1O)C[C@H]1NCCc3cc4c(c-2c31)OCO4	5	64*	-6	10	2.0*	0	/	/
CCn1cc(C(=O)N2CCOCC2)c2ccccc21	4	-4	-9	5	8	0	/	/
CN1C(=O)C(=Cc2ccc(SC3CCCCC3)o2)C(=O)N(C)C1=O	12	61	7	14	2	3.0*	/	/
Cc1nn(Cc2ccccc2)c(C)c1C(=O)OCC(=O)Nc1cc(S(C)(=O)=O)ccc1Cl	4	-20	-13	-5	-28	0	/	/
COc1cc2[nH]c(=O)n(-c3cccc(Cl)c3)c(=O)c2cc1OC	7	-3	7	8	-2	-2	/	/
O=C1NC(=O)N(Cc2ccco2)C(=O)/C1=C/c1ccc(-c2cccc([N+](=O)[O-])c2)o1	6	78*	0	34*	+	1	-101	-6
O=C(Cn1ncc2c3ccccc3n(Cc3cccc(Cl)c3)c2c1=O)N1CCC2(CC1)OCCO2	1	73*	-22	9	45*	-1	/	/
O=C1/C(=C/c2ccc3c(c2)OCO3)N2CCC1CC2	3	7	8	2	0	1	/	/
O=C1/C(=C\c2cc3c(cc2Br)OCO3)N2CCC1CC2	3	70*	17	37*	5.0*	1	-40	7
SMILES	eIF4E-4G inh	eIF4H inh	PABP1 MLLE inh	PfM18AAP inh-1	PABP polyA inh	PERK inhibitor	PfM18AAP inh-2	CTSL1 confirm
CCN(CC)P(c1n(C)cc[n+]1C)N(CC)CC	1	1	-98	-2	8	1	/	/
CCN(CC)c1ccc(N=Cc2c(O)[nH]c(=O)[nH]c2=O)cc1	/	0	-27	44*	-6	/	-36	4
c1ccc(CN2Cc3ccccc3-n3nncc3C2)nc1	/	/	7	/	/	/	/	/
COC(=O)C1=C(c2ccc(F)cc2OCc2ccccc2)C[C@@H]2CC[C@H]1N2C(=O)NCc1cccc(C(F)(F)F)c1	/	/	5	/	/	/	/	/
CC1=C(C(=O)O)N2C(=O)C(NC(=O)Cc3ccccc3)C2SC1 (stereo not given)	-3	-4	7	48*	-1	1	-17	-1
NCCc1ccccc1	/	/	1	/	/	/	/	/
O=Cc1cn(CCCOc2ccccc2)c2ccccc12	5	?	-14	5	58*	0	/	/
Cc1ccc(-n2c(O)c(C=NCCN3CCNCC3)c(=O)[nH]c2=S)cc1	/	1	27	0	-5	/	/	/
CC(=O)OC1C(=O)OCC23CCC4(C)OC4C2OC2CC(OC(=O)C=CC=CC(=O)OCCC1C)C3(C)C21CO1 (stereo not given)	/	/	4	/	/	/	/	/
CCCCn1nnnc1C(CCSC)N1CCC(n2c(=O)[nH]c3ccccc32)CC1 (stereo not given)	/	/	2	/	/	/	/	/
COc1cc2c(cc1OC)C1C(=O)c3ccc4c(c3OC1CO2)CC(C(C)C)O4 (stereo not given)	/	/	12	/	/	/	/	/
Cc1cccc(NC(=O)COC(=O)c2cc(C)n(C3CC3)c2C)c1	/	/	-40	/	/	/	/	/
Oc1ccc(/C=N/NP(=S)(c2ccccc2)c2ccccc2)cc1O	8	-2	-54	38*	-12	0	1	0
O=C1NC(=O)N(CCc2ccc(F)cc2)C(=O)/C1=C/c1ccco1	18	98	-30	8	14	2	/	/
C=CCN1C(=O)/C(=C/c2cccs2)C(=O)NC1=S	16	67	35	-3	15*	0	/	/
CC12CC[C@H]3[C@@H](CCC4(O)C[C@H](O)CCC34/C=N/NC(=O)c3ccc(O)cc3)C1(O)CCC2C1=CC(=O)OC1 (stereo not given in full)	-4	2	0	3	4	2.9*	/	/
Cc1ccccc1-n1c(C)nc2sccc2c1=O	-2	6	16	-8	1	0	/	/
C=CCn1c(O)c(C(CC)=Nc2ccc(NC(C)=O)cc2)c(=O)[nH]c1=O	-3	4	0	13	6	2	/	/
CN1CCCN(c2ccc([N+](=O)[O-])nc2)CC1	/	14	0	6	-3	/	/	/
COC(=O)C1=C(c2ccc(OC(F)(F)F)cc2)C[C@@H]2CC[C@H]1N2C(=O)NCCOc1ccc(OC)cc1	/	/	12	/	/	/	/	/
Cc1ccc(-n2nc(C)c3c2NC(=O)CSC3c2ccc3c(c2)OCO3)cc1 (stereo not given)	8	7	21	35*	14	0	-18	3

From PubChem BioAssay
